The supplement of paper PMC3414501
Where a name gives a salt, the structure may show the parent alone.

How the values were obtained:
[1] = tested on: S. cerevisiae SK1 pCDA2-eGFP (USY613), sporulating; assay: CDA2-GFP sporulation assay sensitivity score (z-score vs DMSO controls); higher = stronger inhibition of sporulation, active = hit call of the paper;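 further: active if sensitivity score above 5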
[2] = tested on: S. cerevisiae AD1-9 (efflux-pump deficient), vegetative growth in YPD; assay: growth sensitivity score (doubling time z-score vs DMSO controls); higher = slower growth, strongly negative scores also mark growth inhibition (complete suppression), active = hit call of the paper
In short: (§1)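 Optical density of Saccharomyces cerevisiae cultures in microtiter plates was followed every 15 min for 24 hours after seeding at an OD600 of 0.065. Eight solvent-only wells were run per experiment. Growth sensitivity scores were found by subtracting the solvent-only mean from the compound mean and dividing by the solvent-only standard deviation.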

[3] = tested on: S. cerevisiae BY4741 (wild-type), vegetative growth in YPD; assay: as above
In short: as §1

[4] = stock concentration (mM, diluted 1:100): 10
[5] = stock concentration (mM, diluted 1:100): 7.7
[6] = stock concentration (mM, diluted 1:100): 10.1

Oc1ccc2c3c1O[C@H]1c4[nH]c5ccccc5c4C[C@@]4(O)[C@@H](C2)N(CC2CC2)CC[C@]314 [Naltrindole]
CDA2-GFP sporulation assay sensitivity score [1, 4]: 3.11 (inactive) | growth sensitivity score [2, 4]: -3.12 | growth sensitivity score [3, 4]: -1.11 (inactive)

CCC(COC(=O)c1cc(OC)c(OC)c(OC)c1)(c1ccccc1)N(C)C (stereo not given) [Trimebutine maleate]
CDA2-GFP sporulation assay sensitivity score [1, 5]: 0.35 (inactive) | growth sensitivity score [2, 5]: 3.33 (active) | growth sensitivity score [3, 5]: 0.59 (inactive)

CS(=O)(=O)Nc1ccc(Cc2noc(-c3ccc4[nH]cc(CCN)c4c3)n2)cc1
CDA2-GFP sporulation assay sensitivity score [1, 4]: 2.55 (inactive) | growth sensitivity score [2, 4]: -0.07 (inactive) | growth sensitivity score [3, 4]: 0.39 (inactive)

N=C(NCc1ccc(Cl)cc1)SCCCc1c[nH]cn1 [Clobenpropit]
CDA2-GFP sporulation assay sensitivity score [1, 4]: 1.25 (inactive) | growth sensitivity score [2, 4]: 0.21 (inactive) | growth sensitivity score [3, 4]: 0.09 (inactive)

C[C@]12CCC(=O)C=C1CC[C@@H]1[C@@H]2CC[C@@]2(C)[C@H]1CC[C@]2(C)O [Methyltestosterone]
CDA2-GFP sporulation assay sensitivity score [1, 4]: 3.87 (inactive) | growth sensitivity score [2, 4]: 32.3 (active) | growth sensitivity score [3, 4]: 3.83 (active)

COc1cc(N)c(Cl)cc1C(=O)NC1CN2CCC1CC2 (stereo not given) [Zacopride]
CDA2-GFP sporulation assay sensitivity score [1, 4]: 2.91 (inactive) | growth sensitivity score [2, 4]: -2.46 | growth sensitivity score [3, 4]: -1.3 (inactive)

CC(NC(C)(C)C)C(=O)c1cccc(Cl)c1 (stereo not given) [Amfebutamone hydrochloride]
CDA2-GFP sporulation assay sensitivity score [1, 6]: 0.84 (inactive) | growth sensitivity score [2, 6]: 0.01 (inactive) | growth sensitivity score [3, 6]: -0.7 (inactive)

CNC1CC(c2ccc(Cl)c(Cl)c2)c2ccccc21 (stereo not given) [Indatraline]
CDA2-GFP sporulation assay sensitivity score [1, 4]: 2.43 (inactive)

COC(=O)N1CCN(C(=O)Cc2ccc(Cl)c(Cl)c2)C(CN2CCCC2)C1 (stereo not given)
CDA2-GFP sporulation assay sensitivity score [1, 4]: 3.34 (inactive) | growth sensitivity score [2, 4]: -1.16 (inactive) | growth sensitivity score [3, 4]: -1.35 (inactive)
